Source: PubChem
An excerpt weighted towards active compounds, which were near 5.8% of everything screened.
RORg inh: qHTS for inhibitors of ROR gamma transcriptional activity | Potency, µM (titrated, usually from 53.6 µM), for the others: at the top dose activity change, negative = inhibition, actives largely listed as inhibitors | actives 5.4% (n = 310,000) | Drosophila S2 Gal4-RORgamma UAS-luciferase reporter, 20 h; also: potency is read from the fitted curve at half-maximal effect; % is scaled to controls: 0 for no effect and ±100 for the full control effect; nearly all actives have a fitted effect of over 60% in size
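Schneider cells (Drosophila), stable Gal4 DBD–ROR gamma + UAS-luc; 1 hr cmpd preincubation; Cu2+ induction 700 uM final; 20 hr ambient; luminescence.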
uPA generation: qHTS for Inhibitors of Cell Surface uPA Generation; cell surface uPA generation assay, qHTS; Potency, µM (titrated, usually from 38.3 µM), for the others: top-dose activity change, negative = inhibition, usual class: inhibitors; actives 0.31% (n = 330,000); AID 540303, 2011; active = well fitted inhibition curve with a large enough effect; inconclusive = small, poorly fitted or top-dose-only effect; inactive = no such curve, though single readings can be large or run the other way; tested in mouse RAW 264.7 cells; also: potency is read from the fitted curve at half-maximal effect; % is scaled to controls: 0 for no effect and ±100 for the full control effect; nearly all actives have a fitted effect of over 55% in size
TRPV1 agonist: HTS Assay for Compounds that Act as Agonists of the Vanilloid Receptor 1 | actives 0.19% (n = 320,000) | Transient receptor potential cation channel subfamily V member 1 (Homo sapiens), Q8NER1 | TRPV1-expressing cells, Fluo-8 calcium influx, agonist mode | activation, % at 8.33 µM; in the data active = activation above about 80%; inconclusive = between about 30% and that limit; also: 0% is about no effect
Target sequence (Q8NER1 whole entry, looked up): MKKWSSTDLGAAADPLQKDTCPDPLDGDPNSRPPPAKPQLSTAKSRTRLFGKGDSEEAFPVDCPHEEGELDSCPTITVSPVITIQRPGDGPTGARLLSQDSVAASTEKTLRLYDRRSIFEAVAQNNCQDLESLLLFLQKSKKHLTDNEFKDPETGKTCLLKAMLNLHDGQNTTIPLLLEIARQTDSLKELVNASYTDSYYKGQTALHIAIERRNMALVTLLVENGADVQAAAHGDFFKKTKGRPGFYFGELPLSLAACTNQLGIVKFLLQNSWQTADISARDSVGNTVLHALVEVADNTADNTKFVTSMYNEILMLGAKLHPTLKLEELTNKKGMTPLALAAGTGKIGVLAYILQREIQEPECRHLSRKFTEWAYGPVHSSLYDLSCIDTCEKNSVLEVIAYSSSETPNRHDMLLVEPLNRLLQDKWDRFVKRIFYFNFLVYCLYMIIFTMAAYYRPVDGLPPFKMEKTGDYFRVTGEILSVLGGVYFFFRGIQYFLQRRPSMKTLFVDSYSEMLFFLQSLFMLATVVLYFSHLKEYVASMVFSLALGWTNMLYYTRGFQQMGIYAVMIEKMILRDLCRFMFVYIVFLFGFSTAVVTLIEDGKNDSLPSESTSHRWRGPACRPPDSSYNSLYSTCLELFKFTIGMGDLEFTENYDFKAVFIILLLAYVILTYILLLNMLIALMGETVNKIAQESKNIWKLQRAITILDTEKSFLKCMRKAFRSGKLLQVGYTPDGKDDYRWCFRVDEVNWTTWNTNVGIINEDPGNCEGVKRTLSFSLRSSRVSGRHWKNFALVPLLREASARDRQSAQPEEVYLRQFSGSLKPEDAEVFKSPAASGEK
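Cells expressing TRPV1 were dye-loaded with Fluo-8 and read kinetically: 10 s baseline, 3 min after compound (agonist portion), then 2 min after EC20 capsaicin (allosteric enhancer portion). Calcium-bound dye fluorescence at 480/520 nm.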
Gal4-VP16 FLuc: VP16 counterscreen qHTS for inhibitors of ROR gamma transcriptional activity. Potency, µM (titrated, usually from 53.6 µM), for inactives: at the highest dose activity, negative = inhibition, most hits filed as inhibitors. actives 3.5% (n = 310,000). Drosophila S2 Gal4-VP16 UAS-luciferase, luminescence, 20 h. AID 2546, 2010;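 also: Gal4-VP16 expression switched on by copper sulfate through the metallothionein promoter; potency is read from the fitted curve at half-maximal effect; % is scaled to controls: 0 for no effect and ±100 for the full control effect; nearly all actives have a fitted effect of over 50% in size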
TRPV1 PAM: HTS Assay for Compounds that Act as Potentiators of the Vanilloid Receptor 1 | Transient receptor potential cation channel subfamily V member 1 (Homo sapiens), Q8NER1 | TRPV1-expressing cells, Fluo-8 calcium influx, capsaicin EC20 potentiation | potentiation, % at 8.33 µM | actives 0.02% (n = 320,000) | AID 540277, 2011; in the data active = potentiation above about 80%; inconclusive = between about 30% and that limit; also: 0% is about no effect
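TRPV1-expressing cells were cultured overnight at 35.5C and loaded with Fluo-8 calcium dye for 40 to 90 min at room temperature. After a 10 s baseline, compound was added and calcium influx was read kinetically for 3 min (ex 480/em 520 nm).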
* = called active by the depositor; [ ] = another dose, or the depositor's remark. Unless noted, calls follow the shape of the dose curve; as a rule, active = well fitted curve in the direction sought with a large enough effect; inconclusive = small, poorly fitted or top-dose-only effect, or another doubt; inactive = no such curve, though single readings can be large; an effect the other way counts as inactive or inconclusive.

How did Cc1cccc(C(=O)NC2CC3CCCC(C2)N3S(=O)(=O)c2ccccc2)c1 (stereo unspecified) do in these assays?
RORg inh: -1%; uPA generation: -10%; TRPV1 agonist: 28; Gal4-VP16 FLuc: 2%; TRPV1 PAM: -22

Results for Cc1cc(NC(=O)Cc2ccccc2)c2ccccc2n1 ?
RORg inh: inconclusive; uPA generation: inconclusive; TRPV1 agonist: 22; Gal4-VP16 FLuc: 3.2µM*; TRPV1 PAM: -5

What do the screens show for `COc1ccc(C(=O)N2CCC3(CC2)CN(Cc2ccc(C#N)cc2)C3)cc1`?
RORg inh: -2%; Gal4-VP16 FLuc: 1%

Results for O=C(O)/C=C(\CC(=O)O)C(=O)O ?
RORg inh: -22%; Gal4-VP16 FLuc: 2%

What do the screens show for `COC(=O)c1ccc(-c2ccc(C3C4C=CCC(C)C4C(=O)N3Cc3ccccc3)c(F)c2)cc1` (stereo unspecified)?
RORg inh: 31%; Gal4-VP16 FLuc: 2%

What do the screens show for `Cc1ccc([N+](=O)[O-])cc1NC(=S)NC(=O)c1c(Cl)cnn1C`?
uPA generation: 8%; TRPV1 agonist: -4; TRPV1 PAM: -3

Results for S=C1NC2=C(CCCC2=C2SCCCS2)C(c2ccccc2)N1 (stereo unspecified) ?
RORg inh: inconclusive; uPA generation: 4%; TRPV1 agonist: 3; Gal4-VP16 FLuc: 7.9µM*; TRPV1 PAM: 9

How did C/C(CCN1CCc2nc(-c3ccccc3)c(-c3ccccc3)cc2C1)=N\O[C@@H](C)CN1CCCCc2nc(C)c(C)cc21 do in these assays?
RORg inh: -13%[10 µM]; Gal4-VP16 FLuc: -1%[10 µM]

What do the screens show for `CCCc1cc(=O)n2[nH]c(C)c(-c3ccccc3)c2n1`?
RORg inh: 7.1µM*; uPA generation: 3%; TRPV1 agonist: 8; Gal4-VP16 FLuc: inconclusive; TRPV1 PAM: -9

What do the screens show for `CCc1ccc(C(=O)Nc2nc3ccccc3[nH]2)cc1`?
RORg inh: 2.2µM*; uPA generation: -16%; TRPV1 agonist: 6; Gal4-VP16 FLuc: 4µM*; TRPV1 PAM: 9

Results for Cc1occc1C(=O)N/N=C/c1sc(N2CCOCC2)nc1-c1ccccc1 ?
RORg inh: 13µM*; uPA generation: 29%; TRPV1 agonist: 18; Gal4-VP16 FLuc: inconclusive; TRPV1 PAM: -26

Results for Fc1ccc(Nc2cccc3nccnc23)cc1 ?
RORg inh: 0%; uPA generation: 1%; TRPV1 agonist: 21; Gal4-VP16 FLuc: inconclusive; TRPV1 PAM: -19

What do the screens show for `COc1ccc(C(=O)N/N=C/c2sc(N3CCOCC3)nc2-c2ccccc2)cc1OC`?
RORg inh: 2.8µM*; uPA generation: 5%; TRPV1 agonist: -2; Gal4-VP16 FLuc: 7%; TRPV1 PAM: 5

How did COC(=O)c1cn[nH]c1NC(=S)Nc1ccc(C)cc1Cl do in these assays?
RORg inh: 2.8µM*; TRPV1 agonist: -1; Gal4-VP16 FLuc: 3.5µM*; TRPV1 PAM: 4

How did CC(C)CC(=O)NC(=S)Nc1cccc2nsnc12 do in these assays?
RORg inh: 7.9µM*; uPA generation: 3%; TRPV1 agonist: 15; Gal4-VP16 FLuc: -7%; TRPV1 PAM: -14

How did CCC(=O)O[C@]1(C(=O)CCl)[C@@H](C)CC2C3C[C@H](F)C4=CC(=O)C=CC4(C)[C@@]3(F)C(O)CC21C (stereo partly specified) do in these assays?
RORg inh: -16%; Gal4-VP16 FLuc: -7%

Results for CC(C)Oc1cccc(C(=O)NC(=S)N2CCN(c3ccc(C(F)(F)F)cc3[N+](=O)[O-])CC2)c1 ?
RORg inh: 0.45µM*; uPA generation: -5%; TRPV1 agonist: -1; Gal4-VP16 FLuc: 1.1µM*; TRPV1 PAM: -11

What do the screens show for `COC(=O)c1ccc(NC(=S)N2CCN(Cc3ccccc3)CC2)cc1`?
RORg inh: 3%; uPA generation: -1%; TRPV1 agonist: 4; Gal4-VP16 FLuc: inconclusive; TRPV1 PAM: inconclusive

How did Nc1c2c(nc3sc4c(c13)CCCC4)-c1ccccc1CC2 do in these assays?
RORg inh: inconclusive; uPA generation: -4%; TRPV1 agonist: 2; Gal4-VP16 FLuc: 10µM*; TRPV1 PAM: 3

How did COC(=O)c1oc2ccccc2c1NC(=O)/C=C/C(=O)O do in these assays?
RORg inh: 16%; uPA generation: 2%; TRPV1 agonist: -2; Gal4-VP16 FLuc: 0%; TRPV1 PAM: -4

Results for Cc1sc2ncnc(SCC(=O)c3ccc(O)cc3O)c2c1C ?
RORg inh: 13µM*; uPA generation: 1%; TRPV1 agonist: -8; Gal4-VP16 FLuc: inconclusive; TRPV1 PAM: 17

What do the screens show for `CC1CCCN(S(=O)(=O)c2ccc(C(=O)Nc3nnc(-c4ccco4)o3)cc2)C1` (stereo unspecified)?
RORg inh: 1.1µM*; uPA generation: -8%; TRPV1 agonist: 3; Gal4-VP16 FLuc: 0.5µM*; TRPV1 PAM: 9

How did C/C(CCC(=O)OC[C@@H]1O[C@H](C#Cc2ccccc2)C=C[C@@H]1Oc1ccc(C)cc1)=N/O[C@@H](C)CN1CCCc2nc(C)c(C)cc21 do in these assays?
RORg inh: -4%[10 µM]; Gal4-VP16 FLuc: 0%[10 µM]

What do the screens show for `NC(=S)Nc1ccc2cc[nH]c2c1`?
RORg inh: 5%; uPA generation: -4%; TRPV1 agonist: -6; Gal4-VP16 FLuc: 0%; TRPV1 PAM: 15

How did COc1ccc(-c2ccc(C3C4C=CCCC4(C)C(=O)N3Cc3ccccc3)c(F)c2)cc1 (stereo unspecified) do in these assays?
RORg inh: 2%; Gal4-VP16 FLuc: inconclusive

Results for O=c1ccsn1Cc1ccccc1 ?
RORg inh: 2.2µM*; uPA generation: -8%; TRPV1 agonist: 24; Gal4-VP16 FLuc: 4.5µM*; TRPV1 PAM: -13

Results for C=CCNC(=S)Nc1c(C(=O)OC)[nH]c2cc(OC)ccc12 ?
RORg inh: 2.8µM*; uPA generation: -6%; TRPV1 agonist: -3; Gal4-VP16 FLuc: inconclusive; TRPV1 PAM: 2

What do the screens show for `CC12CCC(=O)N1C(C(=O)NNC(=O)COc1ccccc1Cl)CS2` (stereo unspecified)?
uPA generation: 1%; TRPV1 agonist: -2; TRPV1 PAM: 4

What do the screens show for `Cc1c(CCC(=O)N2CCC(C(=O)O)(c3ccccc3)CC2)c(=O)oc2cc3oc4c(c3cc12)CCCC4`?
RORg inh: 1.1µM*; uPA generation: 6%; TRPV1 agonist: 1; Gal4-VP16 FLuc: inconclusive; TRPV1 PAM: 10
